Here are results for 13 compounds from the supplement of paper PMC9897528.

Structures are written as SMILES. Values without a mark were called inactive.
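Also: conidia screened in RPMI 1640 medium under 5% CO2, growth read by spectrophotometer, medium with 0.5% DMSO serving as the untreated reference.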

The subject of this assay is Scedosporium aurantiacum CBS 136046. As to the kind of experiment: growth inhibition relative to DMSO control (OD600); higher = more antifungal activity, active = 80 or more. Particulars: 5 µM; 72 h; 37 °C.
On to `COc1ccccc1CN[C@H]1C2CCN(CC2)[C@H]1C(c1ccccc1)c1ccccc1`, for which the growth inhibition was 25.9%.
With `CCCCc1ccc(C(=O)O)nc1` the figure was 15.8%; with `CC(C)Oc1cccc(NC(=O)c2ccccc2C(F)(F)F)c1`, 6.87%; with `C[C@@]1(O)[C@H](O)[C@@H](CO)O[C@H]1n1ccc2c(N)ncnc21`, 3.66%.
For `COc1cc(C(C)(C)CCCC(C)C)cc(OC)c1OC` the value was 13.3%; for `Nc1c(C(=O)NCc2ccco2)c2nc3ccccc3nc2n1CCN1CCCCC1`, 36.7%; for `C[C@H]1CC[C@]2(NC1)O[C@H]1C[C@H]3[C@@H]4CC[C@H]5C[C@@H](O)CC[C@]5(C)[C@H]4CC[C@]3(C)[C@H]1[C@@H]2C`, 8.88%.
With `O=C(NC12CC3CC(CC(C3)C1)C2)c1cc2ccccc2[nH]1` the figure was 1.85%; with `CN1C(=O)C(c2ccccc2)C(=O)N(c2ccccc2)c2cc(C(F)(F)F)ccc21` (stereo not drawn), 2.84%.
As for `C[N+]1(C)CCCC(OC(=O)C(O)(c2ccccc2)c2ccccc2)C1` (stereo not drawn), the growth inhibition was 34.9%.
For `CCN1CCN(Cc2nc3ccc([N+](=O)[O-])cc3c(=O)n2-c2ccccc2F)CC1` the value was 2.42%; for `COC(=O)Nc1nc2ccccc2[nH]1`, 1.58%.
With `NC1(C(=O)O)CCP(=O)(O)CC1` (stereo not drawn) the figure was 11.9%.
